DT40 TDP1 CPT – DT40-hTDP1 cell growth loss with CPT; Potency, µM (titrated, usually from 46.2 µM), inactives show at the highest dose activity change, negative = growth inhibition, hits mostly inhibitors; chicken DT40 Tdp1-/-;hTDP1 cells + 20 nM CPT, ATP luminescence, 48 h; hit rate 12% among 420,000; further: potency means the concentration at half of the fitted maximal effect; nearly all actives have a fitted effect of over 55% in size
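Chicken DT40 Tdp1-/- cells stably complemented with human TDP1 were seeded at 400 cells/well in medium containing 20 nM camptothecin, exposed to pin-transferred compounds, and grown at 37 °C for at least 48 hr. Viability was read as ATP luminescence.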
HT1080 IDH1KD tx – HT-1080 IDH1 knockdown cell toxicity (counter line); HT-1080 IDH1 knockdown viability, ATP luminescence, 48 h; Potency, µM (highest dose often 46.1 µM), inactives show at the highest dose activity, negative = toxicity, most hits filed as cytotoxic; hit rate 2% among 360,000; AID 686971;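 further: potency means the concentration at half of the fitted maximal effect; 0% = DMSO wells and -100% = cell-free medium wells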
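IDH1KD HT-1080 cells, 750/well, RPMI + 5% FBS; compound pinned after 2 h settling; 48 h, 37 °C; CellTiter-Glo luminescence; % activity normalised to DMSO and no-cell wells; curves fitted, classed by r2 and efficacy.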
12-LOX inh – ALOX12 (human) lipoxygenase inhibition. P18054. purified 12hLO, xylenol orange hydroperoxide absorbance. Potency, µM (highest dose often 108 µM), for inactives: at the highest dose activity change, negative = inhibition, actives largely listed as inhibitors. hit rate 1.1% among 580,000. AID 1671190; further: potency means the concentration at half of the fitted maximal effect
Target sequence (P18054 whole entry, looked up): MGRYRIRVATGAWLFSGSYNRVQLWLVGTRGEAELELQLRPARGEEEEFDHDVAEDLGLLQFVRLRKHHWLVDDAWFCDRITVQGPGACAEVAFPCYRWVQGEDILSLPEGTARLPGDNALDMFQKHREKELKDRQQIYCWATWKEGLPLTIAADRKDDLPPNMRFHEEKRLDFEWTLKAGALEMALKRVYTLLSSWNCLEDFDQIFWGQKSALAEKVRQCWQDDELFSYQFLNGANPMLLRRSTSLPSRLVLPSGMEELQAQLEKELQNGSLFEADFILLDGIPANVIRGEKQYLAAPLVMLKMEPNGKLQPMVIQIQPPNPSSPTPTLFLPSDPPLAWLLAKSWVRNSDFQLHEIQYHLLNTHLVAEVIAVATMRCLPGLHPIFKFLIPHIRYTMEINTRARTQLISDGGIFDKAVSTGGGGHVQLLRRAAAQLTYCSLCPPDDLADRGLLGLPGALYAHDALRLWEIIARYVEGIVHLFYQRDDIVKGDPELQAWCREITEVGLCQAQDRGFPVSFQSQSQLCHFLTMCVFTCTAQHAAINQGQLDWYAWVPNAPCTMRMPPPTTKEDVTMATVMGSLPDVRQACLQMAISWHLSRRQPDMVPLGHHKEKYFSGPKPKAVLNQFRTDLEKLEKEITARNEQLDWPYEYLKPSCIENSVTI
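Hydroperoxide product was detected by ferrous iron/xylenol orange as the 573 to 405 nm absorbance ratio. Arachidonic acid at 40 uM (final) was turned over for 30 min at room temperature by 150 nM human 12hLO, pH 7.0 Hepes buffer, after 15 min compound preincubation.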
IL-1B inflam inh – inflammasome signaling inhibition, IL-1 beta readout. AID 743279. activity change, % at 57.5 µM. hit rate 4.7% among 360,000. THP-1 LPS/ATP IL-1B secretion, AlphaLISA, 16 h; stronger effect = lower value; in the data active means activity change below about -50%; inconclusive means mostly about -30% to -49%
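Secreted IL-1B measured by AlphaLISA bead assay after 16 h compound exposure of THP-1 cells; compounds (final up to 57.5 uM) added 1 h before LPS (250 ng/mL) and ATP (1.25 mM) stimulation; lower signal means less secretion.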
DT40 TDP1 no CPT – qHTS for Inhibitors of human tyrosyl-DNA phosphodiesterase 1 (TDP1): qHTS in cells in absence of CPT; Potency, µM (titrated, usually from 46.2 µM), for the others: top-dose activity change, negative = growth inhibition, hits mostly inhibitors; hit rate 15% among 420,000; DT40 Tdp1-/- hTDP1 cells, no CPT, ATP luminescence, 48 h; further: potency means the concentration at half of the fitted maximal effect; nearly all actives have a fitted effect of over 55% in size
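Readout: luminescence from CellTiter-Glo after 30 min in the dark at RT. Cells: DT40 Tdp1-/- with stable hTDP1, 400/well. Exposure: compounds alone, ≥48 hr, 37 °C.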
HT1080NT lethal – kills 2HG-producing HT-1080-NT fibrosarcoma cells; HT-1080-NT fibrosarcoma viability, CellTiter-Glo ATP luminescence, 48 h; Potency, µM (titrated, usually from 46.1 µM), without a hit: at the top dose activity, negative = less viability, actives largely listed as cytotoxic; hit rate 1.6% among 360,000; AID 686970;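 further: NT is the 2HG producing partner of a matched IDH1 knockdown line; potency means the concentration at half of the fitted maximal effect; 0% = DMSO-treated cells and -100% = media-only wells without cells; nearly all actives have a fitted effect of over 55% in size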
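HT-1080-NT fibrosarcoma cells (2HG-overproducing), 750 cells/well in RPMI with 5% FBS, dosed after 2 h and incubated 48 h at 37C. CellTiter-Glo luminescence normalized to DMSO and no-cell wells; concentration-response curves fitted and classed.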
Active calls of the source: *; i = inactive; ? = inconclusive; / = no result shown; [ ] = remark or other dose. This excerpt belongs to a sample that is enriched for hits. Unless noted, the call rests on the fitted dose curve; in most records, active means well fitted curve in the direction sought with a large enough effect; inconclusive means small, poorly fitted or top-dose-only effect, or another doubt; inactive means no such curve, though single readings can be large; an effect the other way counts as inactive or inconclusive. Unless noted, on the % scale 0 is the no-effect control and ±100 the full control effect.

SMILES	DT40 TDP1 CPT	HT1080 IDH1KD tx	12-LOX inh	IL-1B inflam inh	DT40 TDP1 no CPT	HT1080NT lethal
Cc1nc(C2(C)CCN(C(=O)CCc3cc(Cl)no3)CC2)no1	/	/	25%	/	/	/
O=[N+]([O-])c1cc(S(=O)(=O)NCCCN2CCOCC2)ccc1Cl	3%	-4%	-20%	-64*	-18%	0%
COc1ccccc1N1C(=O)CC(Sc2n[nH]c(-c3cccc(C)c3)n2)C1=O (configuration not stated)	2.1µM*	-26%	?	i	2.1µM*	?
C=CCn1c(=O)c(C(=O)Nc2ccc(C)cc2)c(O)c2ccccc21	18µM*	3%	16%	38	12µM*	-2%
Cc1[nH]c2ccccc2c1C(=O)C(C)Sc1nc2ccccc2c(=O)n1Cc1cccnc1 (configuration not stated)	7.9µM*	/	/	/	11µM*	/
CC(NC(=S)Nc1ccc(Cl)cc1Cl)C(c1cccs1)N1CCCC1 (configuration not stated)	?	-2%	?	-81*	?	-11%
COc1ccc(OC)c(CCNC(=O)c2cc3cccc4c3n2CC(C)S4)c1 (configuration not stated)	5.8µM*	/	-25%	/	5.2µM*	/
CC(NC(=O)c1ccccc1)C(=O)OCn1nnc2ccccc2c1=O (configuration not stated)	26µM*	-2%	427%	-5	15%	-4%
O=C(Nc1ccn(CCCNCCN2CCOCC2)c(=O)n1)OCc1ccccc1	-103%	0%	25%	6	-93%	1%
Cc1csc2c(NC3CCN(Cc4ccccc4)CC3)ncnc12	23µM*	-13%	0%	-19	16µM*	-3%
COc1ccc(C2Cn3cnc(-c4nc(-c5ccsc5)no4)c3CO2)cc1 (configuration not stated)	/	/	19%	/	/	/
CC1(C(=O)NS(=O)(=O)C2CC2)CCCN(C(=O)c2cccc(OC(F)(F)F)c2)C1 (configuration not stated)	?	18%	-3%	-64*	3.7µM*	1%
CCc1nc2c(OCc3ccc(F)c(F)c3)cccn2c1N(C)C(=O)c1ccc(OC)cc1	16µM*	-6%	-5%	-6	23µM*	-2%
CC1(C)CC(=O)C2=C(C1)N(c1ccccc1)C(N)=C(C#N)C2c1ccccc1 (configuration not stated)	-13%	2%	0%	-50*	-29%	5%
O=c1[nH]c2c(s1)C(c1ccc(O)cc1)C1C3CCC(C3)C1S2 (configuration not stated)	-18%	0%	45µM*	78	?	3%
CN1C(=O)C(C)(C)c2cc(S(=O)(=O)N3CCC(C(=O)NCc4ccccc4Cl)CC3)ccc21	-9%	-2%	2%	-8	-29%	-4%
Cc1ccc(/C=C/c2onc(C)c2S(=O)(=O)N2CCC(C(=O)N3CCC(N(C)C(C)C)CC3)CC2)cc1	5.2µM*	/	?	/	6.5µM*	/
CC1=NOC(=O)/C1=C/c1ccc(O)c(Cl)c1	?	3%	?	-12	9.2µM*	20%
Cc1ccc(NC(=O)N2CCCOCCNC(=O)[C@@H]3CCCC[C@@H]32)cc1C	/	/	36%	/	/	/
Cc1cc(C)nc(Nc2nc(=O)c3ccccc3s2)n1	?	19%	?	-16	21µM*	10%
O=C(CSc1ccc(Br)cc1)N1CCN(S(=O)(=O)c2ccccc2)CC1	2%	-7%	0%	-9	-27%	-1%
Cc1ccc(/C=C/C(=O)c2c(C)nc3ccccn23)cc1	16µM*	-21%	6%	-95*	16µM*	?
CCc1nc2ccc(C(=O)NCCc3ccccn3)cn2c1N(C)Cc1cccs1	?	15%	-4%	-21	18µM*	8%
Clc1cccc(-c2cccc3nccn23)c1	23µM*	-18%	?	16	21µM*	12%
O=C(Nc1ccc(C2(C(=O)N3CCN(c4ccccn4)CC3)CCCCC2)cc1)C1CC1	/	/	39%	/	/	/
SMILES	DT40 TDP1 CPT	HT1080 IDH1KD tx	12-LOX inh	IL-1B inflam inh	DT40 TDP1 no CPT	HT1080NT lethal
Cc1ccc(-c2ccc(/C=C3\C(=O)ON=C3c3ccccc3)o2)c([N+](=O)[O-])c1	8.2µM*	-24%	4.5µM*	-107*	16µM*	?
Cc1csc(C)[n+]1CCC1CCCCC1	?	/	/	/	13µM*	/
Cc1ccc(Cl)cc1N1CCN(C(=O)c2ccc3c(c2)N(Cc2ccccc2F)C(=O)c2ccccc2S3=O)CC1 (configuration not stated)	?	/	-15%	/	?	/
CCNS(=O)(=O)c1ccc(C)c(C(=O)N2CCCC2c2ccc(OC)c(OC)c2)c1 (configuration not stated)	/	/	-7%	/	/	/
CC1=C(N2CCOCC2)CCC1=O	-7%	0%	?	15	-2%	-1%
COc1ccc(S(=O)(=O)N2CCN(C(=O)c3cccs3)CC2)cc1	-13%	8%	0%	-12	-17%	3%
Cc1cc2cc(CNS(=O)(=O)c3ccc4ccccc4c3)ccc2n1C	1%	3%	3%[57.4 µM]	13	-12%	-20%
Cc1cccc(CNC(=O)Nc2ccc(N3CCCCC3)nc2)n1	/	/	50%	/	/	/
CC(NC(=O)C12CC3CC(CC(C3)C1)C2)C(=O)N/N=C/C1=C(N2CCOCC2)C(=C\c2ccccc2)/CC1 (configuration not stated)	?	?	-25%	-23	21µM*	-15%
CC(C)(C)C(=O)N1N=C(c2ccc(NS(C)(=O)=O)cc2)CC1c1cccs1 (configuration not stated)	?	16µM*	-11%	-20	?	?
COc1ccc(CNC(=O)C(=O)Nc2cccc(C)c2)cc1	/	/	-27%	/	/	/
CCn1c(SCC(=O)NNC(=O)c2ccc(C)cc2)nnc1C(C)C	?	-8%	-14%	1	10µM*	-6%
CCc1[nH]nc2c1C(c1cccnc1)C(C#N)=C(N)O2 (configuration not stated)	1%	-2%	28%	-27	-12%	-2%
O=C(CCC(=O)c1cccs1)OCc1ccc([N+](=O)[O-])cc1	3%	4%	-2%	8	14%	0%[9.24 µM]
C#CCN(C)CC[C@@H]1CC[C@H](O)[C@@H](C(=O)NC(C)C)O1	/	/	-24%[176 µM]	/	/	/
O=C(Cn1nc2n(c1=O)CCCC2)NCc1ccccc1Cl	/	/	43%	/	/	/
O=C(CC(C(=O)O)c1ccc(Cl)cc1)c1ccccc1 (configuration not stated)	3%	11%	-1%	2	-17%	-1%

Bioassay records (PubChem)
